Laboratory results reported in PubChem BioAssay (NCATS).
Records with an inconclusive call do not appear. Calls of active or inactive are those of the source. Unless noted, the call rests on the fitted dose curve; in most records, active means well fitted curve in the direction sought with a large enough effect; inconclusive means small, poorly fitted or top-dose-only effect, or another doubt; inactive means no such curve, though single readings can be large; an effect the other way counts as inactive or inconclusive.

Legend:
[1] = qHTS Assay for Identification of Small Molecule Agonists for Thrombopoietin (TPO) Signaling Pathway (AID 917); settings: TPO signaling pathway reporter cells, agonist qHTS; series mostly up to 38.5 µM
In short: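 First, Ba/F3 cells with human TPO receptor were held overnight without IL-3. Next, compounds and TPO (26 pM final) were added. After 24 hrs at 37 C, luciferase detection reagent was added and luminescence measured following 10 min at room temperature.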

[2] = target: Muscarinic acetylcholine receptor M1 (Rattus norvegicus) (UniProt P08482); experiment: qHTS Assay for Antagonists of Acetylcholine Muscarinic M1 Receptor: Kinetic Measurement of Intracellular Calcium Response (AID 943); settings: M1-expressing cells, kinetic intracellular calcium fluorescence; series mostly up to 35.3 µM
In short: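 Antagonism is measured as inhibition of the carbachol-evoked calcium rise in CHO cells transfected with rat M1. Cells are dye-loaded, exposed to compound for 10 min, then stimulated with 100 nM carbachol (EC80).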

[3] = target: Muscarinic acetylcholine receptor M1 (Rattus norvegicus) (UniProt P08482); experiment: qHTS Assay for Antagonists of Acetylcholine Muscarinic M1 Receptor: Measurement of IP-One Response (AID 944); settings: CHO-M1 cells, IP-One HTRF, antagonist mode; series mostly up to 46.1 µM
In short: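 Antagonist mode with rat M1 receptor transfected into CHO cells. Compound is added first for 10 min, carbachol at its EC80 follows for 30 min, and lysis reagents then allow TR-FRET detection of accumulated IP1.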

[4] = target: Pyruvate kinase PKM (Homo sapiens) (UniProt P14618); experiment: qHTS Assay for Activators of Human Muscle Pyruvate Kinase (AID 954; active means well fitted curve in the direction sought with a large enough effect, not every such curve was filed as active); settings: purified human muscle pyruvate kinase, luciferase-coupled luminescence, 1 h; series mostly up to 57.5 µM
In short: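 PKM2, human, >95% pure, 0.1 nM; PEP 0.5 mM (Km), ADP 0.1 mM; 50 mM imidazole pH 7.2, 50 mM KCl, 0.01% Tween 20, 0.05% BSA; 1 h RT; luciferase luminescence readout.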

[5] = target: Alpha-galactosidase (Coffea arabica) (UniProt Q42656); experiment: Counterscreen for Glucocerebrosidase Inhibitors: qHTS Assay for Coffee Bean alpha-Galactosidase at pH 4.5 (AID 957); settings: purified coffee bean alpha-galactosidase, fluorogenic substrate; series mostly up to 76.9 µM
In short: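 Enzyme is added first (2 nM final), then compounds titrated from 0.7 nM to 77 uM, then 80 uM 4-methylumbelliferyl alpha-D-galactopyranoside; after 20 min at room temperature a pH 10 NaOH/glycine stop precedes fluorescence reading at 365/440 nm.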

[6] = target: Alpha-galactosidase (Coffea arabica) (UniProt Q42656); experiment: Counterscreen for Glucocerebrosidase Inhibitors: qHTS Assay for Coffee Bean alpha-Galactosidase at pH 5.9 (AID 998); settings: coffee bean alpha-galactosidase enzyme assay; series mostly up to 76.9 µM
In short: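 In 50 mM citric acid pH 5.9 with 0.005% Tween-20, coffee bean enzyme hydrolyses 80 uM 4-MU alpha-D-galactopyranoside over 20 min at RT. Activity is normalized to controls; AC50 comes from Hill-modelled concentration-response data.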

[7] = NFAT Signaling Pathway (AID 444; active means well fitted curve in either direction with a large enough effect, not every such curve was filed as active); settings: Jurkat NFAT-bla M1, carbachol, beta-lactamase ratio, 5 h
In short: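 Jurkat cells carrying an NFAT-driven β-lactamase reporter and co-transfected muscarinic M1 receptor were treated with compound plus carbachol (1 uM final, an EC50 level) for 5 h at 37 °C. CCF4 loading followed for 1 h at RT; 460/530 nm ratio gave %activity.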

AS120 = experiment: qHTS profiling for inhibitors of Plasmodium falciparum proliferation (AID 504749); settings: P. falciparum in erythrocytes, SYBR Green DNA, 72 h; series mostly up to 28.7 µM
In short: (§1)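 Quantitative HTS: compounds pinned into medium, infected erythrocytes added (0.3% parasitemia, 2.5% hematocrit), 72 h culture at 37 C under 5% CO2. Saponin/Triton lysis with SYBR Green I, overnight RT, then fluorescence read.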

ATS189 = experiment: as above; settings: P. falciparum in erythrocytes, SYBR Green DNA, 72 h; series mostly up to 28.7 µM
In short: as §1

CP191 = experiment: as above; settings: P. falciparum in erythrocytes, SYBR Green DNA, 72 h; series mostly up to 28.7 µM
In short: as §1

CP192 = experiment: as above; settings: P. falciparum in erythrocytes, SYBR Green DNA, 72 h; series mostly up to 28.7 µM
In short: as §1

CP201 = experiment: as above; settings: P. falciparum in erythrocytes, SYBR Green DNA, 72 h; series mostly up to 28.7 µM
In short: as §1

CP203 = experiment: as above; settings: P. falciparum in erythrocytes, SYBR Green DNA, 72 h; series mostly up to 28.7 µM
In short: as §1

CP247 = experiment: as above; settings: P. falciparum in erythrocytes, SYBR Green DNA, 72 h; series mostly up to 28.7 µM
In short: as §1

CP291 = experiment: as above; settings: P. falciparum in erythrocytes, SYBR Green DNA, 72 h; series mostly up to 28.7 µM
In short: as §1

DFO2036 = experiment: as above; settings: P. falciparum in erythrocytes, SYBR Green DNA, 72 h; series mostly up to 28.7 µM
In short: as §1

P94_40 = experiment: as above; settings: P. falciparum in erythrocytes, SYBR Green DNA, 72 h; series mostly up to 28.7 µM
In short: as §1

TAB109 = experiment: as above; settings: P. falciparum in erythrocytes, SYBR Green DNA, 72 h; series mostly up to 28.7 µM
In short: as §1

TAB113 = experiment: as above; settings: P. falciparum in erythrocytes, SYBR Green DNA, 72 h; series mostly up to 28.7 µM
In short: as §1

[8] = qHTS for Antimalaria activity screened against the NCATS CANVASS Library (AID 1347380); settings: P. falciparum Dd2 growth, SYBR Green fluorescence, 72 h; series mostly up to 28.7 µM
In short: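 Compounds are titrated over 11 concentrations onto Dd2 parasite cultures (0.3% parasitemia, 2.5% hematocrit). Growth over 72 h at 37C in low oxygen is measured as SYBR Green DNA fluorescence after lysis.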

Pyruvate kinase PKM (Homo sapiens), sequence (P14618 whole entry, looked up): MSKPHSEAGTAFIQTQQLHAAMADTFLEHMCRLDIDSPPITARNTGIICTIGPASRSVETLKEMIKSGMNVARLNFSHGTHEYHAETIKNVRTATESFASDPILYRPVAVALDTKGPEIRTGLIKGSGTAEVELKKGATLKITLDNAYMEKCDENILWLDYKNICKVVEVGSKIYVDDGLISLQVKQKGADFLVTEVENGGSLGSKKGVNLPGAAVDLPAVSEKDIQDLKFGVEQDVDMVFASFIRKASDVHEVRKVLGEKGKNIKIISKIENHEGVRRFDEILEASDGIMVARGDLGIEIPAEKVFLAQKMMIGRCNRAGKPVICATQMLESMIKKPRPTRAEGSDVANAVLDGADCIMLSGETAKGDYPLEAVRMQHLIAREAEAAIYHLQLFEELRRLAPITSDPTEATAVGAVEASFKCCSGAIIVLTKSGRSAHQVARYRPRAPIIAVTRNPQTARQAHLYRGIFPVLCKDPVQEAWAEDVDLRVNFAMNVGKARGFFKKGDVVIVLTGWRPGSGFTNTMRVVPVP
Alpha-galactosidase (Coffea arabica), sequence (Q42656 whole entry, looked up): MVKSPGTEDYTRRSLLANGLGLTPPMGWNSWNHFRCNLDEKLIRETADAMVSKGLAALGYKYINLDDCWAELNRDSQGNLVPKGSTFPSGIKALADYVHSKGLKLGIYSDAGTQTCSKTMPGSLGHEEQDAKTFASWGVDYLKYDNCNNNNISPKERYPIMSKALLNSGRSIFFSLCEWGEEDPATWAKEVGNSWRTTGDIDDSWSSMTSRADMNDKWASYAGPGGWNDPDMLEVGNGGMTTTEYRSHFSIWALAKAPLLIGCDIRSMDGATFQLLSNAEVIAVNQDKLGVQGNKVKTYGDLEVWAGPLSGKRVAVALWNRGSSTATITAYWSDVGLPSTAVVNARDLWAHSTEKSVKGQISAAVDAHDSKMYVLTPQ
Muscarinic acetylcholine receptor M1 (Rattus norvegicus), sequence (P08482 whole entry, looked up): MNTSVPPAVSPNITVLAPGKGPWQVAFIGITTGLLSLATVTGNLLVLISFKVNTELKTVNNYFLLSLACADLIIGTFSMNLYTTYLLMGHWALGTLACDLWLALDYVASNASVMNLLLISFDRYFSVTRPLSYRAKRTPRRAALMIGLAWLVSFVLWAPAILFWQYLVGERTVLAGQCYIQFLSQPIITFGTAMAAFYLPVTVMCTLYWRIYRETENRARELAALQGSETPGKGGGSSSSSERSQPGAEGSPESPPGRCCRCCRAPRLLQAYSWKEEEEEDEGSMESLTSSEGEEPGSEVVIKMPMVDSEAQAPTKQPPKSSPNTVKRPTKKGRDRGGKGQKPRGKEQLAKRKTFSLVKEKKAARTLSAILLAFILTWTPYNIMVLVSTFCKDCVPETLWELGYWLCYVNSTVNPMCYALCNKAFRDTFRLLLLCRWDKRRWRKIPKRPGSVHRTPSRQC

O=C1NCN(c2ccccc2)C12CCN(C[C@H]1COc3ccccc3O1)CC2
inactive: outcome [1] | Potency [2] | Potency [3] | outcome [4] | outcome [5] | outcome [6]

C=C(C)[C@H]1CN[C@H](C(=O)O)[C@@H]1CC(=O)O
inactive: Potency [3] | outcome [4] | outcome [6]

CN1CCN(C(=O)OC2c3nccnc3C(=O)N2c2ccc(Cl)cn2)CC1 (configuration not stated)
inactive: activity change, negative = inhibition ([7]; at 17.2 µM (top of the series)) 3%

C/C(O)=C(/C#N)C(=O)Nc1cc(Br)ccc1Br
inactive: activity change, negative = inhibition ([7]; at 38 µM (top of the series)) 6.53% | outcome [1] | Potency [2] | outcome [4] | outcome [5] | outcome [6]

NC[C@@H](CC(=O)O)c1ccc(Cl)cc1
inactive: activity change, negative = inhibition ([7]; at 17.2 µM (top of the series)) -1.76% | activity change, negative = inhibition ([7]; at 38 µM (top of the series)) -6.39%

O=C1CC[C@@]2(O)[C@H]3Cc4ccc(O)c5c4[C@@]2(CCN3CC2CC2)[C@@H]1O5
inactive: outcome [1] | Potency [3] | outcome [5] | outcome [6]

C[C@H](N)Cc1cnc[nH]1
inactive: Potency [2] | Potency [3] | outcome [4] | outcome [5] | outcome [6]

CCN1C[C@]2(COC)[C@H](O)C[C@H](OC)[C@]34C1C([C@H](OC)[C@H]23)[C@]1(OC(C)=O)C2[C@@H](OC(=O)c3ccccc3)C(O)(C[C@H]24)[C@@H](OC)[C@@H]1O
inactive: Potency (AS120) | Potency (ATS189) | Potency (CP191) | Potency (CP192) | Potency (CP201) | Potency (CP203) | Potency (CP247) | Potency (CP291) | Potency (DFO2036) | Potency (P94_40) | Potency (TAB109) | Potency (TAB113)

CC(=O)N[C@H]1CCN2CCC[C@H]12
inactive: Potency [8]

O=C(Cc1ccc(Cl)c(Cl)c1)N1CCCC[C@H]1CN1CCCC1
inactive: outcome [1] | outcome [4] | outcome [5] | outcome [6]

CO[C@@H](/C=C/CC/C=C/C(=O)O)[C@@H](O)[C@H](C)/C=C(\C)[C@@H](O)[C@H](C)C(=O)CCCC1CC(=O)NC(=O)C1
inactive: Potency [8]

N[C@H](C(=O)O)c1cc(=O)[nH]o1
inactive: outcome [1] | Potency [2] | Potency [3] | outcome [4] | outcome [6]

CCC[C@H]1CC[C@H]2[C@H](C)CCC[C@H]2N1
inactive: Potency [8]

COc1ccc(C23Oc4cc(OC)cc(OC)c4[C@](O)([C@H](c4ccccc4)C2C(=O)NCCCCNC(=O)c2ccccc2)[C@@H]3O)cc1 (some centres not stated)
inactive: Potency [8]

CC[N@@+]1([O-])C[C@]2(C)CC[C@@H](O)[C@@]34C5C[C@H]6CC[C@@]5(C(C[C@H]23)C41)[C@H](O)[C@@]6(O)CO (some centres not stated)
inactive: Potency [8]

O=C(c1ccccc1O)c1[nH]c(Cl)c(Cl)c1-n1c(C(=O)c2ccccc2O)cc(Cl)c1Cl
active: Potency [8] 0.472 µM

Oc1ccc2c3c1O[C@H]1c4oc5ccccc5c4C[C@]4(O)[C@H](C2)N(CC2CC2)CC[C@@]314
inactive: outcome [1] | outcome [4] | outcome [5] | outcome [6]

CC(C)[C@@]1(NC(=O)[C@H]2CC3c4cccc5[nH]cc(c45)C[C@H]3N(C)C2)O[C@@]2(O)C3CCCN3C(=O)[C@@H](Cc3ccccc3)N2C1=O (some centres not stated)
active: Potency (AS120) 0.891 µM | Potency (ATS189) 2.82 µM | Potency (CP191) 5.01 µM | Potency (CP192) 7.57 µM | Potency (CP201) 10.7 µM | Potency (CP203) 6.75 µM | Potency (CP247) 8.91 µM | Potency (CP291) 10.7 µM | Potency (DFO2036) 7.08 µM | Potency (P94_40) 2 µM | Potency (TAB109) 4.47 µM | Potency (TAB113) 3.55 µM

CCC(=O)CCCCC[C@@H]1NC(=O)[C@H]2CCCCN2C(=O)[C@H]([C@@H](C)CC)NC(=O)[C@H](Cc2cn(OC)c3ccccc23)NC1=O
active: Potency [8] 0.0334 µM

O=C(O)c1ccccc1-c1c2cc(Br)c(=O)cc-2oc2[c]([Hg])c(O)c(Br)cc12
inactive: activity change, negative = inhibition ([7]; at 17.2 µM (top of the series)) -24.9% | Potency (AS120) | Potency (ATS189) | Potency (CP191) | Potency (CP192) | Potency (CP201) | Potency (CP203) | Potency (CP247) | Potency (CP291) | Potency (DFO2036) | Potency (P94_40) | Potency (TAB109) | Potency (TAB113)

CCN(CC)CCO[C@H]1CC[C@@]2(C)C(=CC[C@@H]3[C@H]2CC[C@]2(C)C(=O)CC[C@H]32)C1
inactive: Potency (AS120) | Potency (ATS189) | Potency (CP191) | Potency (CP192) | Potency (CP201) | Potency (CP203) | Potency (CP247) | Potency (CP291) | Potency (DFO2036) | Potency (P94_40) | Potency (TAB109) | Potency (TAB113)

c1ccc2c3c([nH]c2c1)CNCC3
inactive: Potency [8]

CCN1C[C@]2(C)CC[C@H](O)[C@]34C1C(C[C@H]23)[C@@]12CC[C@H](CC14)[C@](O)(COC(=O)c1ccc(OC)c(OC)c1)[C@H]2O (some centres not stated)
inactive: Potency [8]

CNCCc1c[nH]c2ccccc12
inactive: Potency [8]

CC(C)[C@@]1(NC(=O)[C@@H]2C[C@H]3c4cccc5[nH]cc(c45)C[C@@H]3N(C)C2)O[C@@]2(O)[C@H]3CCCN3C(=O)[C@H](Cc3ccccc3)N2C1=O
inactive: outcome [4] | outcome [5] | outcome [6]

COC(=O)N1CCN(C(=O)Cc2ccc(Cl)c(Cl)c2)[C@H](CN2CCCC2)C1
inactive: outcome [1] | Potency [3] | outcome [4] | outcome [5] | outcome [6]
